# Experimental data from the supplement of paper PMC6992640.
# Counter-ions that a name gives are not always drawn. ± gives the standard deviation of the averaged measurements.
# Experiments:
# Experiment in all cases: cell viability (% of vehicle); higher = less cytotoxic
# Conditions in all cases: 10 µM; 72 h
# [1] = system: HCI01 (cells of a triple-negative basal-like breast cancer xenograft)
# [2] = system: HCI03 (cells of an ER-positive luminal breast cancer xenograft)
# [3] = system: HCI09 (cells of a triple-negative luminal androgen receptor type breast cancer xenograft)
# [4] = system: HCI11 (cells of an ER-positive luminal breast cancer xenograft)
# [5] = system: HCI13 (cells of an ER-positive luminal breast cancer xenograft)
# [6] = system: HCI16 (cells of a triple-negative basal-like breast cancer xenograft)
# [7] = system: UCD52 (cells of a triple-negative basal-like breast cancer xenograft)
# [8] = system: WHIM2 (cells of a triple-negative basal-like breast cancer xenograft)
# [9] = system: WHIM30 (cells of a triple-negative basal-like breast cancer xenograft)
# 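Note: PDX cells carrying CMV promoter-driven luciferase, viability read as total photon flux per second by IVIS imaging following D-luciferin, vehicle control 0.1% DMSO.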
SMILES,cell viability [1],cell viability [2],cell viability [3],cell viability [4],cell viability [5],cell viability [6],cell viability [7],cell viability [8],cell viability [9]
NCC1OC(OC2C(N)CC(N)C(OC3OC(CO)C(O)C(N)C3O)C2O)C(O)C(O)C1O.O=S(=O)(O)O (stereo not given) [Kanamycin Sulfate],106 ± 5.6,92.9,90.5 ± 16,96.7,120 ± 31,86.8,81.5 ± 0.83,80.1 ± 15,95.8 ± 11
OC[C@@H](O)[C@@H](O)[C@H](O)[C@H](O)CO [D-Mannitol],74.7 ± 26,95.7,93.1 ± 16,83.2,88.7 ± 6.7,114,74 ± 2.5,97.5 ± 16,115 ± 6.2
CN1CCN2c3ncccc3Cc3ccccc3C2C1 (stereo not given) [Mirtazapine],66.7 ± 36,149,91.4 ± 1.8,103,118 ± 26,114,86.1 ± 2.4,87.6 ± 30,138 ± 17
CNCC(O)c1ccc(O)c(O)c1 [L-Adrenaline],131 ± 58,137,142 ± 37,110,121 ± 32,138,112 ± 15,102 ± 7.6,162 ± 8.5
Cc1nnc(C(=O)NC(C)(C)c2nc(C(=O)NCc3ccc(F)cc3)c(O)c(=O)n2C)o1 [Raltegravir (MK-0518)],126 ± 2,134,97 ± 18,116,93.4 ± 11,118,119 ± 20,116 ± 15,136 ± 7.5
C[N+](C)(C)CC(O)CC(=O)[O-] [L-Carnitine inner salt],123 ± 44,119,99.8 ± 10,95.7,111.7 ± 1.1,114,103 ± 3.8,96.9 ± 13,103 ± 10
Cc1c(OCC(F)(F)F)ccnc1CS(=O)c1nc2ccccc2[nH]1 (stereo not given) [Dexlansoprazole],188 ± 46,149,94.9 ± 51,134,188 ± 57,170,143 ± 8.5,173 ± 16,186 ± 9.4
CN1CCCC(n2nc(Cc3ccc(Cl)cc3)c3ccccc3c2=O)CC1.Cl (stereo not given) [Azelastine HCl],142 ± 46,106,101 ± 1.3,69.2,113 ± 22,116,57.6 ± 17,78.7 ± 8.4,94.9 ± 6.3
O=C(Oc1ccccc1C(=O)O)c1ccccc1O [Sasapyrine],113 ± 14,109,108 ± 17,104,74.4 ± 6.4,122,90.2 ± 1.2,123 ± 24,142 ± 7.2
CN[C@H](CC(C)C)C(=O)N[C@H]1C(=O)N[C@@H](CC(N)=O)C(=O)N[C@H]2C(=O)N[C@H]3C(=O)N[C@H](C(=O)N[C@H](C(=O)O)c4cc(O)cc(O)c4-c4cc3ccc4O)[C@H](O)c3ccc(c(Cl)c3)Oc3cc2cc(c3O[C@@H]2O[C@H](CO)[C@@H](O)[C@H](O)[C@H]2O[C@H]2C[C@](C)(N)[C@H](O)[C@H](C)O2)Oc2ccc(cc2Cl)[C@H]1O [Vancomycin hydrochloride],125 ± 1.7,110,146 ± 38,92.4,195 ± 13,167,122 ± 7.7,107 ± 4.2,148 ± 22
